Measured values from PubChem BioAssay (NCATS).
Results filed as inconclusive are left out. The source made the active and inactive calls. Calls come from the whole dose curve; as a rule, active = well fitted curve in the direction sought with a large enough effect; inconclusive = small, poorly fitted or top-dose-only effect, or another doubt; inactive = no such curve, though single readings can be large; an effect the other way counts as inactive or inconclusive.

Experiments:
[1] = target: Cellular tumor antigen p53 (Homo sapiens) (UniProt P04637); test: Primary qHTS for small molecule compounds that upregulate eGFP-tagged delta133p53alpha (in N-terminal) cells. (AID 2060322); details: NCI-H358 eGFP-delta133p53alpha fluorescence, 24 h; activation: stronger effect = higher value;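 note: cells pre-induced with doxycycline then dosed without doxycycline; series mostly up to about 56 µM; 0% = DMSO vehicle and 100% = reference activator; nearly all actives have a fitted effect of over 75% in size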
Method in brief: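 NCI-H358 cells pre-induced 24 h with 10 ng/ml doxycycline for eGFP-delta133p53alpha, plated dox-free and exposed 24 h at 37C to titrated compounds. Fixed, Hoechst-stained; gated GFP peak intensity by laser scanning cytometry, normalized to DMSO (0%) and 57.5 uM 5-azacytidine (100%).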

[2] = target: Aldehyde dehydrogenase, mitochondrial (Homo sapiens) (UniProt P05091); test: qHTS for Inhibitors of the Aldehyde Dehydrogenase Family (ALDH2) Primary screen (AID 2061308);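 note: plate controls were vehicle for no effect and reference inhibitor for full effect; nearly all actives have a fitted effect of over 55% in size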
[3] = target: Retinaldehyde dehydrogenase 3 (Homo sapiens) (UniProt P47895); test: qHTS for Inhibitors of the Aldehyde Dehydrogenase Family (ALDH1A3) Primary screen (AID 2061315);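 note: plate controls were DMSO vehicle for no effect and reference inhibitor for full effect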

Cellular tumor antigen p53 (Homo sapiens), sequence (P04637 whole entry, looked up): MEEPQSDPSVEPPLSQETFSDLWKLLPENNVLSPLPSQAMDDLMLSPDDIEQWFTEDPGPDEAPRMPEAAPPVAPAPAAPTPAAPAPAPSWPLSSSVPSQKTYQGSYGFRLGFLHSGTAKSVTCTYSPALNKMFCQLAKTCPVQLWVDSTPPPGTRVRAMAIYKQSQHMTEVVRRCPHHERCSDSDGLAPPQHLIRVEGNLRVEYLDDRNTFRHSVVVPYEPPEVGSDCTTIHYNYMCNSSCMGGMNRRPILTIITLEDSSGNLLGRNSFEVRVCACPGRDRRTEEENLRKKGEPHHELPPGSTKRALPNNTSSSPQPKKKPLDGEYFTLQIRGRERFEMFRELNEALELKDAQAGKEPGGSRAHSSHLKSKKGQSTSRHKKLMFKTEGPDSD

CS(=O)(=O)N(CC(=O)NCC1CC1)c1cc(C(F)(F)F)ccc1Cl
inactive: activation [1] -13% | Potency [2] | Potency [3]

CN1C(=O)c2ccccc2-n2c(nc3ccccc3c2=O)/C1=C/c1ccccc1
inactive: activation [1] 2.29% | Potency [2] | Potency [3]

C=C(CCO[C@@H]1O[C@H](CO)[C@@H](O)[C@H](O)[C@H]1O)C(=O)O
inactive: activation [1] -22.3% | Potency [2] | Potency [3]

C=C[C@H]1[C@H](O[C@@H]2O[C@H](CO)[C@@H](O)[C@H](O)[C@H]2O)OC=C2C(=O)N3Cc4c([nH]c5ccccc5c4=O)[C@@H]3C[C@H]21
inactive: activation [1] 0.893% | Potency [2] | Potency [3]

CO[C@@H]1CC(OC2CCC3(C)C(CCC45CCC(C6=CC(=O)OC6)C(C)(CCC43)C5=O)C2)O[C@H](C)[C@@H]1O[C@@H]1O[C@H](CO[C@@H]2O[C@H](CO)[C@@H](O)[C@H](O)[C@H]2O)[C@@H](O)[C@H](O)[C@H]1O (stereo partly specified)
inactive: activation [1] 1.53% | Potency [2] | Potency [3]

CC1(C)CC[C@]2(C(=O)O[C@@H]3O[C@H](CO)[C@@H](O)[C@H](O)[C@H]3O)CC[C@]3(C)C(=CCC4[C@@]5(C)CC[C@H](O[C@@H]6O[C@H](C(=O)O)[C@@H](O)[C@H](O)[C@H]6O)[C@@](C)(CO)C5CC[C@]43C)C2C1 (stereo partly specified)
inactive: activation [1] -1.53% | Potency [2] | Potency [3]

CC/C=C\CCO[C@@H]1O[C@H](CO)[C@@H](O)[C@H](O)[C@H]1O
inactive: activation [1] -18.3% | Potency [2] | Potency [3]

O=C(O)/C=C/c1ccc(O)c(O[C@@H]2O[C@H](CO)[C@@H](O)[C@H](O)[C@H]2O)c1
inactive: activation [1] 16% | Potency [2] | Potency [3]

CC(CCO)CCC1C2(C)CCCC(C)(C)C2CC[C@@]1(C)O (stereo partly specified)
inactive: activation [1] 18.3% | Potency [2] | Potency [3]

CC1(C)CC[C@]2(C(=O)O)CC[C@]3(C)C(=CCC4[C@@]5(C)CC[C@H](O[C@@H]6O[C@H](C(=O)O)[C@@H](O)[C@H](O)[C@H]6O)C(C)(CO)C5CC[C@]43C)C2C1 (stereo partly specified)
inactive: activation [1] 12.2% | Potency [2] | Potency [3]

C=C1C(OC2OCC(O)C(O)C2O)CC2C(C)(C)C(O)CCC2(C)C1CC/C(C)=C\CO (stereo unspecified)
inactive: activation [1] 7.63% | Potency [2] | Potency [3]

C=C1C(=O)O[C@H]2[C@H]1[C@@H](OC(=O)/C(C)=C\C)C[C@]1(C)O[C@@H]1[C@H]1O[C@H]1C(=C)[C@H]2O
inactive: activation [1] -10.7% | Potency [2] | Potency [3]

O=S(=O)(c1ccc(Cl)cc1)N1CCN(c2ccnc3cc(Cl)ccc23)CC1
inactive: activation [1] -12.5% | Potency [2] | Potency [3]

O=C(O[C@H]1[C@@H]2C=CO[C@@H](O[C@@H]3O[C@H](CO)[C@@H](O)[C@H](O)[C@H]3O)[C@@H]2[C@@]2(CO)O[C@@H]12)c1ccccc1
inactive: activation [1] 10.7% | Potency [2] | Potency [3]

O=C(O)CCc1cc2ccoc2cc1O[C@@H]1O[C@H](CO)[C@@H](O)[C@H](O)[C@H]1O
inactive: activation [1] 6.11% | Potency [2] | Potency [3]

CC(=O)/C=C/C1C(C)CC(O[C@@H]2O[C@H](CO)[C@@H](O)[C@H](O)[C@H]2O)CC1(C)C (stereo partly specified)
inactive: activation [1] -0.893% | Potency [2] | Potency [3]

C=C[C@H]1[C@H](O[C@@H]2O[C@H](CO[C@@H]3OC[C@](O)(CO)[C@H]3O)[C@@H](O)[C@H](O)[C@H]2O)OC=C2C(=O)OCC[C@H]21
inactive: activation [1] 5.36% | Potency [2] | Potency [3]

COC(=O)C1=COC(OC2OC(CO)C(O)C(O)C2O)C2C(C)C(OC(=O)/C=C/c3ccc(O)cc3)C(O)C12 (stereo unspecified)
inactive: activation [1] -8.93% | Potency [2] | Potency [3]

CC1(C)CCCC2(C)C(C(=O)O)=CCC12 (stereo unspecified)
inactive: activation [1] -24.4% | Potency [2] | Potency [3]

Nc1c(S(=O)(=O)c2ccccc2)c2nc3ccccc3nc2n1-c1ccc(F)cc1
inactive: activation [1] -10.3% | Potency [2] | Potency [3]

CC1C(=O)OCC2=CC[N+]3([O-])CCC(OC(=O)C(C)(O)C1(C)O)C23 (stereo unspecified)
inactive: activation [1] 24.1% | Potency [2] | Potency [3]

C=C[C@H]1[C@H](O[C@@H]2O[C@H](CO)[C@@H](O)[C@H](O)[C@H]2O)OC=C(C(=O)OC)[C@H]1C[C@@H]1N[C@H](C(=O)O)Cc2c1[nH]c1ccccc21
inactive: activation [1] -4.58% | Potency [2] | Potency [3]

CC(=O)OC1C(c2ccccc2)CCC(c2ccccc2)C1OC(C)=O (stereo unspecified)
inactive: activation [1] 1.53% | Potency [2] | Potency [3]

C[C@@H]1C(=O)O[C@H]2[C@H](O)C34[C@H]5C[C@@H](C(C)(C)C)C36[C@@H](OC(=O)[C@@H]6O)O[C@@]4(C(=O)O5)[C@@]12O (stereo partly specified)
inactive: activation [1] 0.763% | Potency [2] | Potency [3]

N#C[C@@H]1CCCN1C(=O)CNC12CC3CC(CC(O)(C3)C1)C2
inactive: activation [1] 15% | Potency [2] | Potency [3]

CCS(=O)(=O)N1CC(CC#N)(n2cc(-c3ncnc4[nH]ccc34)cn2)C1
inactive: activation [1] 4.89% | Potency [2] | Potency [3]

C/C(=C/CCC(CO)C1CCC2(C)C3CCC4C(C)(C)C(OC5OC(CO)C(O)C(O)C5O)CC(O)C45CC35CCC12C)COC1OC(CO)C(O)C(O)C1O (stereo unspecified)
inactive: activation [1] -10.7% | Potency [2] | Potency [3]
